From PubChem
14-3-3 Bad PPI – inhibitors of 14-3-3 zeta/Bad binding, primary screen, biochemical, TR-FRET, bovine 14-3-3 zeta | 14-3-3 protein zeta/delta (Bos taurus), P63103 | TR-FRET 14-3-3zeta/Dy647-pBad peptide displacement, 1 h | inhibition, % at 21.7 µM | 220,000 compounds, 0.71% hits | AID 781, 2007;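 active = inhibition above about 70%, limit read from the data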;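 note: 0% = full 14-3-3 plus peptide FRET controls and 100% = background without 14-3-3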
Target sequence (P63103 whole entry, looked up): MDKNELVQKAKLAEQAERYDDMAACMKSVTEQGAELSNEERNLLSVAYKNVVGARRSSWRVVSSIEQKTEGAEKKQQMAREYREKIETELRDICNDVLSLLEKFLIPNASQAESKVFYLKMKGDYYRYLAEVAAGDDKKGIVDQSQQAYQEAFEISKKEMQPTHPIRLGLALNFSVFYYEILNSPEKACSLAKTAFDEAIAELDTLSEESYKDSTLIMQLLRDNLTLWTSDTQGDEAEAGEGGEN
Hck Nef HTS – inhibitors of Nef-activated human Hck kinase, primary screen, biochemical, Z-Lyte FRET, 384-well, Hck-YEEI; Tyrosine-protein kinase HCK (Homo sapiens), P08631; inhibition, % at 20 µM; Recombinant Hck-YEEI plus Nef, Z-Lyte FRET kinase assay; 220,000 compounds, 0.68% hits; AID 463187, 2010;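 active = Hck-Nef kinase inhibition above about 50%, limit read from the data; inactive = inhibition below that limit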;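 note: 0% = DMSO with Hck plus Nef and 100% = Hck alone without Nef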
Target sequence (P08631 whole entry, looked up): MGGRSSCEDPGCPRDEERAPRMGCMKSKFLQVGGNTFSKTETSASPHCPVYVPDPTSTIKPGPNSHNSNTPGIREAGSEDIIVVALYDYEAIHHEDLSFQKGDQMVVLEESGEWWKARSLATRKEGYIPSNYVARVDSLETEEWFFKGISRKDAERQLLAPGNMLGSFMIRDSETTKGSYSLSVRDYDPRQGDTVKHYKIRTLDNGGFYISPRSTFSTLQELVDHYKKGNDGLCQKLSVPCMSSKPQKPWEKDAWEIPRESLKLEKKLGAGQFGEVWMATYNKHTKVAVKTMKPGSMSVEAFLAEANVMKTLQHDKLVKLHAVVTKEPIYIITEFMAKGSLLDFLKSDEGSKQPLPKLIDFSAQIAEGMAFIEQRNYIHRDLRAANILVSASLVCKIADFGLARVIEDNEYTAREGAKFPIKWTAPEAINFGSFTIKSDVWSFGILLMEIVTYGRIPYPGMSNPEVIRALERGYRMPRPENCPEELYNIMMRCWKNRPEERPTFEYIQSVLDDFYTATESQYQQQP
Mcl1-Noxa inh – Mcl-1/Noxa binding inhibitors, primary screen, biochemical, TR-FRET, 1536-well. Induced myeloid leukemia cell differentiation protein Mcl-1 (Homo sapiens), Q07820. TR-FRET Mcl-1/Noxa peptide binding, 2 h. inhibition, % at 21.7 µM. 220,000 compounds, 1.5% hits;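 active = compounds that cut the protein-peptide binding signal by more than 50% relative to plate controls in a single-dose test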;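 note: His-tagged Mcl-1 with rhodamine Noxa BH3 peptide and terbium anti-His antibody; 0% = Mcl-1 plus Noxa peptide wells and 100% = peptide-only wells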
Mcl-1 Bim block – inhibitors of Bim peptide binding to Mcl-1, primary screen, biochemical, bead-based flow cytometry, multiplex; Induced myeloid leukemia cell differentiation protein Mcl-1 (Homo sapiens), Q07820; Bim peptide-Mcl-1 binding; inhibition, % at 10 µM; 190,000 compounds, 0.1% hits; in the data active = inhibition above about 40%;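 note: 0% = no compound tracer wells and 100% = peptide blocker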
Mcl1 Bid PPI – Mcl-1/Bid binding inhibitors, primary screen, biochemical, TR-FRET, 1536-well | Induced myeloid leukemia cell differentiation protein Mcl-1 (Homo sapiens), Q07820 | inhibition, % at 21.7 µM | TR-FRET Mcl-1/Bid-Dy647 peptide binding | 220,000 compounds, 0.97% hits;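 active = compounds that cut the binding signal by more than half at the single screening dose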;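 note: His-tagged Mcl-1 with europium anti-His antibody binding Bid BH3 peptide; 0% = Mcl-1 plus peptide wells and 100% = peptide-only wells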
eIF4E 4G PPI – eIF4E–eIF4G protein interaction inhibitors, primary screen, biochemical, uHTS, TR-FRET, eIF4GI fragment; Eukaryotic translation initiation factor 4E (Mus musculus) + Eukaryotic translation …; TR-FRET eIF4E-eIF4GI(517-606) binding, 2 h; inhibition, % at 21.7 µM; 220,000 compounds, 0.37% hits;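 active = inhibition above about 30%, limit read from the data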;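 note: 0% = full FRET control wells and 100% = background wells lacking eIF4GI fragment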
The depositor's hits bear a star; [ ] = dose if it differs, or a comment. Most compounds without a hit are left out; they make up all but 3.5% or so of the library.

What do the screens show for `CNc1nc(SC)n(C)c(=O)c1N=O`?
14-3-3 Bad PPI: 5.7; Hck Nef HTS: 11.7; Mcl1-Noxa inh: 5.4; Mcl1 Bid PPI: -27.4; eIF4E 4G PPI: -1.6

How did N#CCC(=O)N/N=C/c1cc([N+](=O)[O-])ccc1N1CCOCC1 do in these assays?
14-3-3 Bad PPI: -5.2; Hck Nef HTS: 26.2; Mcl1-Noxa inh: 37.7; Mcl-1 Bim block: -1.0; Mcl1 Bid PPI: -25.2; eIF4E 4G PPI: -4.1

What do the screens show for `CCN1CCc2c(OCC(=O)N3N=C(c4cccs4)CC3c3ccc(F)cc3)cccc2C1=O` (stereo unspecified)?
14-3-3 Bad PPI: -4.5; Hck Nef HTS: 0.9; Mcl1-Noxa inh: -19.1; Mcl-1 Bim block: -5.0; Mcl1 Bid PPI: 4.7; eIF4E 4G PPI: 7.6

Results for CCOc1cc(C=O)ccc1OS(=O)(=O)c1ccc(NC(C)=O)cc1 ?
14-3-3 Bad PPI: 8.5; Hck Nef HTS: 6.7; Mcl1-Noxa inh: 38.8; Mcl-1 Bim block: -1.0; Mcl1 Bid PPI: 52.0*; eIF4E 4G PPI: -0.4

What do the screens show for `COc1ccc(CC(=O)Nc2ccc(-c3ccc4nnc(C)n4n3)cc2)cc1OC`?
14-3-3 Bad PPI: -1.0; Hck Nef HTS: -4.1; Mcl1-Noxa inh: 32.3; Mcl-1 Bim block: 5.0; Mcl1 Bid PPI: -15.4; eIF4E 4G PPI: -4.0

How did COc1ccc(OCCSc2nnc(C)n2-c2ccccc2)cc1 do in these assays?
14-3-3 Bad PPI: 7.1; Hck Nef HTS: 18.9; Mcl1-Noxa inh: -8.1; Mcl-1 Bim block: 0.0; Mcl1 Bid PPI: -9.4; eIF4E 4G PPI: 0.9

What do the screens show for `CCOc1ccccc1OCCC(=O)OCC(=O)c1ccc[nH]1`?
14-3-3 Bad PPI: -7.0; Hck Nef HTS: 23.9; Mcl1-Noxa inh: 19.5; Mcl-1 Bim block: 0.0; Mcl1 Bid PPI: -25.2; eIF4E 4G PPI: -0.8

How did O=C(N/N=C/c1ccc([N+](=O)[O-])o1)c1cc2c(ccc3ccccc32)o1 do in these assays?
14-3-3 Bad PPI: 92.7*; Hck Nef HTS: 29.9; Mcl1-Noxa inh: 38.3; Mcl-1 Bim block: 3.0; Mcl1 Bid PPI: 87.6*; eIF4E 4G PPI: 38.5*

How did CCN(CC)S(=O)(=O)c1cccc(NC(=O)c2cc(=O)[nH]c3ccccc23)c1 do in these assays?
14-3-3 Bad PPI: 3.4; Hck Nef HTS: 0.6; Mcl1-Noxa inh: 23.2; Mcl-1 Bim block: 0.0; Mcl1 Bid PPI: -8.7; eIF4E 4G PPI: -2.4

How did CC(=O)Oc1c(Cl)cc(Cl)cc1/C=C/c1ccc2ccccc2n1 do in these assays?
14-3-3 Bad PPI: -0.6; Hck Nef HTS: -4.8; Mcl-1 Bim block: -2.0; Mcl1 Bid PPI: -29.4; eIF4E 4G PPI: -6.4

What do the screens show for `Cc1ccc(NC(=O)Nc2nnc(Cc3ccc([N+](=O)[O-])cc3)s2)cc1`?
14-3-3 Bad PPI: 6.8; Hck Nef HTS: 5.9; Mcl1-Noxa inh: -7.8; Mcl-1 Bim block: -5.0; Mcl1 Bid PPI: 51.4*; eIF4E 4G PPI: -4.4

How did O=C(NCCN1C(=O)S/C(=C\c2ccc(Cl)c(Cl)c2)C1=O)c1ccc2c(c1)C(=O)N(Cc1ccncc1)C2=O do in these assays?
14-3-3 Bad PPI: 19.6; Hck Nef HTS: 29.2; Mcl1-Noxa inh: 71.1*; Mcl-1 Bim block: -4.0; Mcl1 Bid PPI: 50.7*; eIF4E 4G PPI: 12.8

What do the screens show for `Nc1nonc1C(=O)N/N=C/c1ccc(-c2cccc(C(=O)O)c2)o1`?
14-3-3 Bad PPI: -7.4; Hck Nef HTS: 22.8; Mcl1-Noxa inh: 12.3; Mcl-1 Bim block: 0.0; Mcl1 Bid PPI: -17.2; eIF4E 4G PPI: -0.7

How did O=C(/C=C/c1cccc([N+](=O)[O-])c1)c1cccs1 do in these assays?
14-3-3 Bad PPI: -1.1; Hck Nef HTS: 4.8; Mcl1-Noxa inh: 12.8; Mcl-1 Bim block: -2.0; Mcl1 Bid PPI: 10.1; eIF4E 4G PPI: 2.2

Results for O=C(Nc1ccc(N2CCOCC2)cc1)C1CCCN(S(=O)(=O)c2ccccc2)C1 (stereo unspecified) ?
14-3-3 Bad PPI: 0.7; Hck Nef HTS: 0.1; Mcl1-Noxa inh: 7.7; Mcl-1 Bim block: 0.0; Mcl1 Bid PPI: -30.9; eIF4E 4G PPI: 5.9

How did C#CCn1cc(/C=N/NC(=O)COc2cccc3cccnc23)c2ccccc21 do in these assays?
14-3-3 Bad PPI: 92.1*[fluorescence artefact?]; Hck Nef HTS: 31.4; Mcl1-Noxa inh: 69.7*; Mcl-1 Bim block: -7.0; Mcl1 Bid PPI: 85.5*; eIF4E 4G PPI: 10.6

What do the screens show for `Cc1ccc(-c2cc(C(=O)O)n(-c3ccc(S(N)(=O)=O)cc3)n2)cc1`?
14-3-3 Bad PPI: 5.3; Hck Nef HTS: -3.1; Mcl1-Noxa inh: 1.0; Mcl-1 Bim block: 0.0; Mcl1 Bid PPI: -3.7; eIF4E 4G PPI: -0.2

What do the screens show for `CCOC(=O)N1CCN(c2c(NCCCN(CC)Cc3ccccc3)c(=O)c2=O)CC1`?
14-3-3 Bad PPI: -14.9; Hck Nef HTS: 1.1; Mcl1-Noxa inh: 76.5*; Mcl-1 Bim block: 8.0; Mcl1 Bid PPI: -48.7; eIF4E 4G PPI: 5.1

How did CCN(CC)c1ccc(NC(=O)C2CC3CCC2C3)cc1 (stereo unspecified) do in these assays?
14-3-3 Bad PPI: 11.6; Hck Nef HTS: 9.5; Mcl1-Noxa inh: 67.0*; Mcl-1 Bim block: 0.0; Mcl1 Bid PPI: 9.4; eIF4E 4G PPI: -0.1

Results for O=C(Nc1ccc(CN2CCOCC2)cc1)c1ccc(-c2ccc(Cl)cc2Cl)o1 ?
14-3-3 Bad PPI: -6.8; Hck Nef HTS: 21.0; Mcl1-Noxa inh: 17.1; Mcl-1 Bim block: -2.0; Mcl1 Bid PPI: -26.3; eIF4E 4G PPI: 94.5*

Results for Cc1cc2nc3n(c2cc1C)CC1CC(C(=O)NCc2ccco2)N(C)C31 (stereo unspecified) ?
14-3-3 Bad PPI: -2.2; Hck Nef HTS: 20.3; Mcl1-Noxa inh: -17.5; Mcl1 Bid PPI: -67.2; eIF4E 4G PPI: -2.2

What do the screens show for `Cc1oc2c(C)c3oc(=O)c4c(c3cc2c1C)CCC4`?
14-3-3 Bad PPI: -1.4; Hck Nef HTS: 0.7; Mcl1-Noxa inh: -4.0; Mcl-1 Bim block: 0.0; Mcl1 Bid PPI: 0.1; eIF4E 4G PPI: -3.8

What do the screens show for `Cc1cccn2c(=O)c3cc(C(=O)NCc4ccco4)c(=N)n(C(C)C)c3nc12`?
14-3-3 Bad PPI: 4.1; Hck Nef HTS: 71.6*; Mcl1-Noxa inh: 19.5; Mcl-1 Bim block: 0.0; Mcl1 Bid PPI: 3.2; eIF4E 4G PPI: -4.8

How did COc1cccc2cc(C(C)=O)c(=O)oc12 do in these assays?
14-3-3 Bad PPI: 36.4; Hck Nef HTS: 3.6; Mcl1-Noxa inh: -7.5; Mcl-1 Bim block: -3.0; Mcl1 Bid PPI: 11.9; eIF4E 4G PPI: 2.9
